# Data as given in PubChem BioAssay.
# Values joined by “and” are separate entries in the source; they are usually repeats but may differ in a detail not shown here. Equal values may be shown once. A structure can be active in one record and inactive in another. Active and inactive are the calls of the source. Unless noted, no stated cut-off is given here; in the data, active means inhibition above about 80%; inactive means the rest.
# How the values were obtained:
# [1] = sensitizers of A549 cells to miR-34 induction, primary screen, imaging, A549 dox-inducible miR-34, nuclei and caspase counts (AID 1347080;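 active means compounds whose cell count with miR-34 switched on is under 0.7 times the count with it off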); conditions: A549 miR-34 inducible, Hoechst nuclei count, 48 h
# [2] = survival rescue of mitochondrial mutant cells in low glucose, primary screen, MELAS cybrids, Rieske KO mouse fibroblasts, CellTiter-Glo (AID 1508586;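 active means mean z-score across replicates of 1.96 or higher in either the MELAS or the Rieske mutant cell line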;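 further: z relative to plate mean and SD of compound and empty wells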)
# [3] = LFS_MB_P medulloblastoma growth inhibition, cell-based, chromothripsis tumors, cisplatin or BGB combos (AID 1671449); conditions: LFS_MB_P medulloblastoma cells;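 further: cells exposed for 96 hours; 0% = vehicle DMSO and 100% = killing by high DMSO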
# [4] = HDN33 neuroblastoma growth inhibition, cell-based, chromothripsis tumors, cisplatin or BGB combos (AID 1671450); conditions: HDN33 neuroblastoma cells, stronger effect = higher value;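 further: cells exposed to compound for four days; 0% = vehicle DMSO and 100% = cell killing by high DMSO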
# [5] = ICB984 medulloblastoma cell growth inhibition, synergistic combos for chromothripsis tumors, cisplatin or BGB combos (AID 1671451; call rule not given here;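 further: cells exposed for 96 hours before readout; 0% = vehicle DMSO and 100% = killing by high DMSO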); conditions: ICB984 medulloblastoma cells, drug combinations, stronger effect = higher value
# [6] = LFS_MB_1R medulloblastoma cell growth inhibition, synergistic combos for chromothripsis tumors, cisplatin or BGB combos (AID 1671452); conditions: LFS_MB_1R medulloblastoma cells, stronger effect = higher value;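 further: cells exposed for 96 hours before readout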
# [7] = HTB85 osteosarcoma cell growth inhibition, synergistic combos for chromothripsis tumors, BGB or cisplatin IC20 combos (AID 1671453); conditions: HTB85 osteosarcoma cells, drug combinations, stronger effect = higher value;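 further: cells exposed for 96 hours before readout; 0% = vehicle DMSO and 100% = high DMSO killing control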
# [8] = CRL2098 osteosarcoma cell growth inhibition, synergistic combos for chromothripsis tumors, BGB or cisplatin IC20 combos (AID 1671454); conditions: CRL2098 osteosarcoma cells, drug combinations, stronger effect = higher value;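 further: cells exposed for 96 h before readout; 0% = vehicle DMSO and 100% = killing by high DMSO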
# [9] = HD-MB03 medulloblastoma cell growth inhibition, synergistic combos for chromothripsis tumors, BGB or cisplatin IC20 combos (AID 1671455; in the data active means inhibition above about 83%;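 further: 0% = vehicle DMSO and 100% = high DMSO as cytotoxic control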); conditions: HD-MB03 medulloblastoma cells, stronger effect = higher value
# [10] = UWB1.289 ovarian carcinoma cell growth inhibition, synergistic combos for chromothripsis tumors, BGB or cisplatin combos (AID 1671456); conditions: UWB1.289 ovarian carcinoma cells, stronger effect = higher value;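 further: cells exposed to compound for four days; 0% = vehicle DMSO and 100% = killing by high DMSO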
# [11] = LFS_MB_2R medulloblastoma cell growth inhibition, synergistic combos for chromothripsis tumors, cisplatin combos (AID 1671457); conditions: LFS_MB_2R medulloblastoma cells, stronger effect = higher value;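 further: cells exposed to compound for four days before readout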
# [12] = MDA-MB-436 breast carcinoma cell growth inhibition, synergistic combos for chromothripsis tumors, BGB or cisplatin combos (AID 1671458; call rule not given here;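 further: cells exposed for 96 hours; 0% = vehicle DMSO and 100% = killing by high DMSO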); conditions: MDA-MB-436 breast carcinoma growth inhibition, drug combinations, stronger effect = higher value
# [13] = UWB1.289_BRCA1 ovarian cancer growth, cell-based, BGB or cisplatin combinations (AID 1671459); conditions: UWB1.289 BRCA1 ovarian carcinoma, drug combinations, stronger effect = higher value
# [14] = human astrocyte viability loss, single and combined drugs, cytotoxicity control for chromothriptic childhood tumor combination screen, cell-based, BGB or cisplatin IC20 combos (AID 1671460); conditions: Human astrocytes, drug combinations, stronger effect = higher value;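 further: cells exposed to compounds for 96 hours before viability readout; 0% = vehicle and 100% = killing control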
# [15] = growth inhibition of BT084 medulloblastoma cells, cell-based, ICGC_MB145, cisplatin and BGB IC40 combos (AID 1671461); conditions: drug combinations, stronger effect = higher value;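 further: cells exposed to drugs for 96 hours; 0% = vehicle DMSO and 100% = high DMSO full killing control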
# [16] = growth inhibition of RCMB18 medulloblastoma cells, cell-based, cisplatin and BGB IC40 combos (AID 1671462); conditions: stronger effect = higher value;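 further: cells exposed to compound for four days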
# [17] = growth inhibition of CRL1545 osteosarcoma cells, cell-based, cisplatin and BGB IC20 combos (AID 1671464); conditions: stronger effect = higher value;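 further: cells exposed to compound for 96 hours before readout; 0% = vehicle DMSO and 100% = high DMSO killing control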
# [18] = stronger effect = lower value, cell number ratio, induced over uninduced
# [19] = measured here: relative caspase fold change +Dox/-Dox
# [20] = measured here: total cells with miR-34 induction, stronger effect = lower value
# [21] = measured here: total cells without miR-34 induction
# [22] = MELAS cybrid survival, CellTiter-Glo 48 h, stronger effect = higher value
# [23] = Rieske KO mouse fibroblast survival, CellTiter-Glo 72 h
# [24] = at 0.5 µM, stronger effect = higher value
# [25] = measured here: combination with BGB IC20, at 0.005 µM
# [26] = measured here: combination with BGB IC40, at 0.005 µM
# [27] = measured here: combination with BGB IC40, at 0.05 µM
# [28] = measured here: combination with cisplatin, at 0.5 µM, stronger effect = higher value
# [29] = measured here: combination with cisplatin, at 5 µM, stronger effect = higher value
# [30] = measured here: with BGB IC20 combination, at 0.5 µM
# [31] = measured here: with cisplatin IC20 combination, at 0.5 µM
# [32] = measured here: 5 uM single agent, at 5 µM
# [33] = measured here: combination with cisplatin, at 0.5 µM
# [34] = measured here: combination with cisplatin, at 5 µM
smiles,measurement,setting,value
CC=C1NC(=O)C2CSSCCC=CC(CC(=O)NC(C(C)C)C(=O)N2)OC(=O)C(C(C)C)NC1=O (centres undefined),fold change,[1]; [18],0.776 (inactive)
same,fold change,[1]; [19],0.484
same,cell count,[1]; [20],596
same,cell count,[1]; [21],768
same,z-score,[2]; [22],0.102 (inactive)
same,z-score,[2]; [23],-3.68
same,inhibition,[3]; [24],-10.7% (inactive) and 88% (active)
same,inhibition,[3]; [25],24.5% and 60%
same,inhibition,[3]; [26],2.54% and 37.2%
same,inhibition,[3]; [27],74.1% and 67.4%
same,inhibition,[3]; [28],10.9% and 123%
same,inhibition,[3]; [29],118% and 111%
same,inhibition,"[4]; BGB combo, at 5 µM",99.8% and 99.9%
same,inhibition,[4]; at 0.5 µM,99.7% (active) and 99.8% (active)
same,inhibition,"[4]; cisplatin combo, at 5 µM",99.8% and 99.9%
same,inhibition,[4]; [30],99.7% and 99.8%
same,inhibition,[4]; [31],99.8% and 99.9%
same,inhibition,"[4]; single agent, at 5 µM",99.9%
same,inhibition,"[5]; BGB IC20 combo, at 0.005 µM",90.4% and 84.4%
same,inhibition,"[5]; BGB IC40 combo, at 0.005 µM",97.9% and 97.5%
same,inhibition,"[5]; BGB IC40 combo, at 0.05 µM",97% and 97.5%
same,inhibition,[5]; at 0.5 µM,-17.2% (inactive) and 63.7% (inactive)
same,inhibition,"[5]; cisplatin combo, at 0.05 µM",96.8% and 97.9%
same,inhibition,"[5]; cisplatin combo, at 0.5 µM",-7.95% and 70.2%
same,inhibition,"[5]; cisplatin combo, at 5 µM",85.1% and 97.2%
same,inhibition,[5]; [32],81.2% and 80.4%
same,inhibition,[6]; at 0.5 µM,95.1% (active) and 99.5% (active)
same,inhibition,[6]; [27],91.6% and 93.4%
same,inhibition,[6]; [33],100% and 110%
same,inhibition,[6]; [34],98.8% and 99.1%
same,inhibition,[7]; at 0.5 µM,99.8% (active)
same,inhibition,"[7]; measured here: with BGB IC20, at 0.5 µM",99.8%
same,inhibition,"[7]; measured here: with BGB IC20, at 5 µM",99.9%
same,inhibition,"[7]; measured here: with cisplatin IC20, at 0.5 µM",99.9% and 99.8%
same,inhibition,"[7]; measured here: with cisplatin IC20, at 5 µM",99.9%
same,inhibition,"[7]; single agent, at 5 µM",99.9%
same,inhibition,[8]; at 0.5 µM,94.7% (active) and 97.3% (active)
same,inhibition,"[8]; measured here: combination with BGB at IC20, at 0.5 µM",91% and 95.3%
same,inhibition,"[8]; measured here: combination with cisplatin at IC20, at 0.5 µM",96.7% and 99.1%
same,inhibition,[9]; at 0.5 µM,99.8% (active) and 99.9% (active)
same,inhibition,"[9]; measured here: combo with BGB at IC20, at 0.5 µM",99.8%
same,inhibition,"[9]; measured here: combo with cisplatin at IC20, at 0.5 µM",99.8% and 100%
same,inhibition,[10]; at 0.5 µM,97.4% (active) and 98.3% (active)
same,inhibition,"[10]; measured here: inhibition with BGB combination, at 0.05 µM",65.5% and 83.9%
same,inhibition,"[10]; measured here: inhibition with cisplatin combination, at 0.05 µM",79.2% and 89.7%
same,inhibition,[11]; at 0.5 µM,88.5% (active) and 90.2% (active)
same,inhibition,[11]; [33],99.4% and 104%
same,inhibition,[11]; [34],102% and 106%
same,inhibition,[12]; at 0.5 µM,71.3% (inactive) and 68.4% (inactive)
same,inhibition,"[12]; measured here: BGB combination, at 0.5 µM",57.2% and 55.5%
same,inhibition,"[12]; measured here: BGB combination, at 5 µM",70.4% and 77.6%
same,inhibition,"[12]; measured here: cisplatin combination, at 0.5 µM",73.2% and 67.4%
same,inhibition,"[12]; measured here: cisplatin combination, at 5 µM",84.8% and 85.1%
same,inhibition,"[13]; BGB combination, concentration series, at 5 µM",118% and 126%
same,inhibition,[13]; at 0.5 µM,106% (active) and 109% (active)
same,inhibition,"[13]; cisplatin combination, concentration series, at 5 µM",131% and 130%
same,inhibition,[14]; at 0.5 µM,102% (active) and 101% (active)
same,inhibition,"[14]; measured here: combo with BGB IC20, at 0.5 µM",105% and 103%
same,inhibition,"[14]; measured here: combo with cisplatin IC20, at 0.5 µM",101%
same,inhibition,[15]; at 0.5 µM,93.8% (active) and 102% (active)
same,inhibition,"[15]; cisplatin combination, at 0.5 µM",102% and 101%
same,inhibition,"[15]; cisplatin combination, at 5 µM",106%
same,inhibition,"[15]; measured here: BGB IC40 combination 0.05 uM, at 0.05 µM",99.6% and 96.6%
same,inhibition,"[15]; single agent, at 5 µM",106% and 108%
same,inhibition,[16]; at 0.5 µM,90.4% (active) and 89.4% (active)
same,inhibition,"[16]; cisplatin combo, at 5 µM",96% and 97.2%
same,inhibition,"[16]; measured here: BGB IC40 combination, at 0.05 µM",78.9% and 79.8%
same,inhibition,[16]; [33],92.6% and 90.7%
same,inhibition,"[16]; single agent, at 5 µM",96.6% and 90.8%
same,inhibition,[17]; at 0.5 µM,96% (active) and 96.3% (active)
same,inhibition,[17]; [30],97% and 96.3%
same,inhibition,[17]; [31],95.4% and 96.2%
same,inhibition,"[17]; single agent, at 0.05 µM",89.7% and 93.3%
same,inhibition,"[17]; single agent, at 5 µM",97.8% and 96.3%
CN(C)CC(=O)Nc1ccc2[nH]c(=O)c3ccccc3c2c1,fold change,[1]; [18],0.941 (inactive) and 0.916 (inactive)
same,fold change,[1]; [19],0.694 and 0.571
same,cell count,[1]; [20],5000 and 7760
same,cell count,[1]; [21],5310 and 8470
same,z-score,[2]; [22],-0.15 (inactive) and -0.352 (inactive)
same,z-score,[2]; [23],-0.197 and 0.819
same,inhibition,[3]; [24],-18.5% (inactive) and -17% (inactive) and -7.46% (inactive)
same,inhibition,[3]; [25],12.4% and -8.96% and -31.5%
same,inhibition,[3]; [26],-19.5% and -21.6% and -39.4%
same,inhibition,[3]; [27],-14.8% and -27.5% and -40.5%
same,inhibition,[3]; [28],-45.3% and -39.5% and -30.4%
same,inhibition,[3]; [29],4.17% and -17.8% and -4.6%
same,inhibition,"[4]; BGB combo, at 5 µM",7.32% and -6.67% and -9.33%
same,inhibition,[4]; at 0.5 µM,6.02% (inactive) and -1.05% (inactive) and -19% (inactive)
same,inhibition,"[4]; cisplatin combo, at 5 µM",17.1% and 1.58% and -10.8%
same,inhibition,[4]; [30],-3% and -3.63% and -21.1%
same,inhibition,[4]; [31],16.9% and 5.73% and -18.5%
same,inhibition,"[4]; single agent, at 5 µM",15.5% and 10.2% and 30.1%
same,inhibition,"[5]; BGB IC20 combo, at 0.005 µM",-13.3% and -2.95% and -7.79%
same,inhibition,"[5]; BGB IC40 combo, at 0.005 µM",-17% and -47.2% and -17.2%
same,inhibition,"[5]; BGB IC40 combo, at 0.05 µM",-0.058% and 4.16% and -0.711%
same,inhibition,[5]; at 0.5 µM,-28.4% (inactive) and -20.4% (inactive) and -5.86% (inactive)
same,inhibition,"[5]; cisplatin combo, at 0.05 µM",-2.85% and 1.48% and -4.33%
same,inhibition,"[5]; cisplatin combo, at 0.5 µM",-27.2% and -5.09% and 16.6%
same,inhibition,"[5]; cisplatin combo, at 5 µM",-20% and -21% and -0.405%
same,inhibition,[5]; [32],-18.7% and -14.3% and -10.6%
same,inhibition,[6]; at 0.5 µM,-13.8% (inactive) and -13.5% (inactive) and -14% (inactive)
same,inhibition,[6]; [27],-3.83% and -23.1% and -25.7%
same,inhibition,[6]; [33],0.486% and -10.2% and -9.3%
same,inhibition,[6]; [34],-18.1% and 3.23% and -15.4%
